As usually defined, the AC50 is the concentration giving half of the maximal activity seen.

Records with an inconclusive call do not appear. Activity calls are given as the source filed them. Rule for the calls: active = hit-call score of the fitted dose curve at least 0.9, where 1 is the maximum; inconclusive = response in the unintended direction; inactive = score below 0.9.

Chain of Estrogen receptor (Homo sapiens) (P03372 whole entry, looked up, the tested form may be a part): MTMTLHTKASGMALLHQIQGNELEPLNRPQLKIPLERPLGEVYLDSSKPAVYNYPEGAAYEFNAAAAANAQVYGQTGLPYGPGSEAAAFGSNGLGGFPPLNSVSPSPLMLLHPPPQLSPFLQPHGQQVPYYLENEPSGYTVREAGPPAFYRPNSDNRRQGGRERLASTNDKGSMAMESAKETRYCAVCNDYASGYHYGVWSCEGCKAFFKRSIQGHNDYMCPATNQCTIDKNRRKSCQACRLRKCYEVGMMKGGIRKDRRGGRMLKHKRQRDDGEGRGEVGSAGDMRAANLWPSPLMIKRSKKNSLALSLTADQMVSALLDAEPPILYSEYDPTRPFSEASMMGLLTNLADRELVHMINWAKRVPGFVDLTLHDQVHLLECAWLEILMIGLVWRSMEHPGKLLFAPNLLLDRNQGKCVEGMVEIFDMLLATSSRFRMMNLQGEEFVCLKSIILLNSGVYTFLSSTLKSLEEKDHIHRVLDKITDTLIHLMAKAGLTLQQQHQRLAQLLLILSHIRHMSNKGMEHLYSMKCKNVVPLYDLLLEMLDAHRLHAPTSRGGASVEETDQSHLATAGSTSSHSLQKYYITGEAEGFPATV

The experiment concerns the target Estrogen receptor (Homo sapiens) (UniProt P03372). The experiment can be described thus: OT_ER_ERaERa_0480: Odyssey Thera (OT) 8-hour HEK293T Protein-Complementation Assay for Estrogen Receptor-alpha/-alpha Homodimer (AID 2283351).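 Note: rise in fluorescence from reassembled reporter fragments on ERα LBD homodimer in nucleus or whole cell.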 How it is done: OT_ER_ERaERa_0480 is a cell-based assay that uses HEK293T, a human kidney cell line, with measurements taken at 8 hours after chemical dosing in a 384-well plate.OT_ER_ERaERa_0480 is one of one assay component(s) measured or calculated from the OT_ER_ERaERa_0480 assay. It is designed to make measurements of protein fragment complementation, a form of binding reporter, as detected with fluorescence intensity signals by Protein-fragment Complementation technology.Data from the assay component OT_ER_ERaERa_0480 was analyzed into 1 assay endpoint. This assay endpoint, OT_ER_ERaERa_0480, was analyzed in the positive analysis fitting direction relative to DMSO as the negative control and baseline of activity. Using a type of binding reporter, measures of receptor for gain-of-signal activity can be used to understand the binding at the pathway-level as they relate to the gene ESR1. Furthermore, this assay endpoint can be referred to as a primary readout, because the performed assay has only produced 1 assay endpoint. To generalize the intended target to other relatable targets, this assay endpoint is annotated to the nuclear receptor intended target family, where the subfamily is steroidal.
Protein-fragment complementation assay, or PCA, is a method for the identification and quantification of protein-protein interactions. In the PCA, the proteins of interest ("bait" and "prey") are each covalently linked to fragments of a third protein (e.g. DHFR, which acts as a "reporter"). Interaction between the bait and the prey proteins brings the fragments of the reporter protein in close proximity to allow them to form a functional reporter protein whose activity can be measured. The OT ER alpha / ER alpha assay is a homodimer PCA of the ligand binding domain (amino acids 310-547) of human ER alpha stably expressed in HEK293T cells. […] Fluorescent signal in the basal state of the assay is very low and is primarily punctuate and cytoplasmic. Modulation of this assay is quantified as an increase in mean fluorescence intensity in the nucleus (for agonists) or in the nucleus and cytoplasm (antagonists) relative to vehicle controls, and can be quantified on a high content imaging device or a laser scanning cytometer. The latter instrument is favored for this assay because of the rapid mode of data acquisition, the ability to acquire data from the entire cell population in a well (as opposed to a fraction of the well on the high content devices) and the larger dynamic range typically achieved with this instrument. To assess sensitivity of the ER alpha/ER alpha LBD assay to ligand, cells were treated with the ER agonist 17 beta-estradiol (E2) in 10-point concentration- response format for 8 hours and monitored response on a laser scanning plate cytometer (Acumen eX3; TTP Lab Tech).
On to `CCN=c1cc2oc3cc(NCC)c(C)cc3c(-c3ccccc3C(=O)OCC)c-2cc1C`, for which the concentration at half-maximal activity (AC50) is 12.2 µM (active).
`CC(C)(C)c1cc(Cc2cc(C(C)(C)C)c(O)c(C(C)(C)C)c2)cc(C(C)(C)C)c1O`: the call was inactive.
`CCc1cc(Cc2cc(CC)c(N)c(CC)c2)cc(CC)c1N`: the molecule was called inactive.
`CCCCCCCCCCCCC[N+](C)(C)Cc1ccccc1`: the molecule was called inactive.
In the case of `Cc1ccc(O)c(-n2nc3ccccc3n2)c1`, the result was inactive.
Still for that read-out and setting: in the case of `CC(=O)CCC(C)C` it was “inactive”; in that of `COCCOCCC[Si](C)(O[Si](C)(C)C)O[Si](C)(C)C`, “inactive”.
Consider `CCCCCCCC/C=C\CCCCCCCC(=O)OCC(O)CO` (stereo unspecified), for which the molecule was classed as inactive.
On the same count and under the same terms, in the case of `CC(C)Nc1ccc(NC(C)C)c2c1C(=O)c1ccccc1C2=O` it was “inactive”; in that of `F[Si-2](F)(F)(F)(F)F`, “inactive”.
Turning to `CCCCCCCCCc1ccc(OCCO)cc1`, the molecule was called inactive.
Take `CC(C)OC=O`: the result was inactive.
As to `CCC(Cc1c(I)cc(I)c(N)c1I)C(=O)O` (stereo unspecified), the AC50 was 66.3 µM (active).
For `N#Cc1ccccc1O`, the outcome was inactive.
In the case of `CCCCC(CC)COC(=O)c1ccc(N(C)C)cc1` (stereo unspecified), the molecule was called inactive.
Regarding `CCCCCCCCCCCCCC[P+](CCCC)(CCCC)CCCC`, the outcome was inactive.
For the molecule `CCCCOC(=O)[C@H](C)O`, the outcome was inactive.
As to `CCN=C1C=CC(=C(c2ccc(N(CC)CC)cc2)c2ccc(N(CC)CC)cc2)c2ccccc21`, the call was inactive.
As for `Cc1ccc([N+](=O)[O-])c(C)c1`, the outcome was inactive.
With `O=C1C=CC(=O)N1c1ccccc1`, the call was inactive.
As for `CCCCCCCCn1sc(Cl)c(Cl)c1=O`, the call was inactive.
Turning to `O=C(c1ccccc1)c1ccc(O)cc1O`, the AC50 is 22.7 µM (active).
On to `CCOC(=O)C1CC(=O)C(=C(O)C2CC2)C(=O)C1` (stereo unspecified), for which the molecule was called inactive.
Turning to `CCOC(OCC)OCC`, the call was inactive.
For the molecule `CCCCOC(=O)C(C)O` (stereo unspecified), the molecule was classed as inactive.
`OCC1CCCO1` (stereo unspecified): the molecule was classed as inactive.

(Values after PubChem BioAssay (EPA / NIEHS).)
